Experimental data from PubChem BioAssay (NCATS).
Results filed as inconclusive are left out. Activity calls are given as the source filed them. Calls come from the whole dose curve; as a rule, active = well fitted cell-killing curve with a large enough effect; inconclusive = small, poorly fitted or top-dose-only effect, or effect the other way; inactive = flat fitted curve, though single readings scatter.

How the values were obtained:
Assay in all cases: Primary qHTS to identify gynecologic anti-cancer compounds using libraries of approved drugs and bioactive compounds (AID 1345084); note: nearly all actives have a fitted effect of over 55% in size
C33A = conditions: Gynecologic cancer cell panel viability, ATPlite luminescence, 48 h; series mostly up to 57.5 µM
How it was run: (§1)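 48 h compound exposure at 37 C, 5% CO2; five-point qHTS. ATPlite luminescence readout of cell ATP.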

CAOV3 = conditions: Gynecologic cancer cell panel viability, ATPlite luminescence, 48 h; series mostly up to 57.5 µM
How it was run: as §1

CASKI = conditions: Gynecologic cancer cell panel viability, ATPlite luminescence, 48 h; series mostly up to 57.5 µM
How it was run: as §1

Es-2 = conditions: Gynecologic cancer cell panel viability, ATPlite luminescence, 48 h; series mostly up to 57.5 µM
How it was run: as §1

HeLa = conditions: Gynecologic cancer cell panel viability, ATPlite luminescence, 48 h; series mostly up to 57.5 µM
How it was run: as §1

Hek293T = conditions: Gynecologic cancer cell panel viability, ATPlite luminescence, 48 h, control line for the selectivity index; series mostly up to 57.5 µM
How it was run: as §1

JEG-3 = conditions: Gynecologic cancer cell panel viability, ATPlite luminescence, 48 h; series mostly up to 57.5 µM
How it was run: as §1

OV90 = conditions: Gynecologic cancer cell panel viability, ATPlite luminescence, 48 h; series mostly up to 57.5 µM
How it was run: as §1

PA-1 = conditions: Gynecologic cancer cell panel viability, ATPlite luminescence, 48 h; series mostly up to 57.5 µM
How it was run: as §1

SKOV3 = conditions: Gynecologic cancer cell panel viability, ATPlite luminescence, 48 h; series mostly up to 57.5 µM
How it was run: as §1

Tov-21-G = conditions: Gynecologic cancer cell panel viability, ATPlite luminescence, 48 h; series mostly up to 57.5 µM
How it was run: as §1

Tov112D = conditions: Gynecologic cancer cell panel viability, ATPlite luminescence, 48 h; series mostly up to 57.5 µM
How it was run: as §1
% is set by controls: 0 for no effect and ±100 for the full control effect.

COc1ccc(CNC(=O)c2cc(-c3cncc(C)c3)ncc2-c2nccs2)nc1OC
inactive: Potency (C33A) | Potency (CAOV3) | Potency (CASKI) | Potency (Es-2) | Potency (HeLa) | Potency (Hek293T) | Potency (JEG-3) | Potency (OV90) | Potency (PA-1) | Potency (SKOV3) | Potency (Tov-21-G) | Potency (Tov112D)

C=C1CC[C@@H]2[C@](C)(CO[C@@H]3O[C@H](CO)[C@@H](O)[C@H](O)[C@H]3O)[C@H](O)CC[C@@]2(C)[C@@H]1C/C=C1/C(=O)OC[C@H]1O
inactive: Potency (C33A) | Potency (CAOV3) | Potency (CASKI) | Potency (Es-2) | Potency (HeLa) | Potency (Hek293T) | Potency (JEG-3) | Potency (OV90) | Potency (PA-1) | Potency (SKOV3) | Potency (Tov-21-G) | Potency (Tov112D)

COc1ccc(/C=C\C(=O)O)c(O[C@@H]2O[C@H](CO)[C@@H](O)[C@H](O)[C@H]2O)c1
inactive: Potency (C33A) | Potency (CAOV3) | Potency (CASKI) | Potency (Es-2) | Potency (HeLa) | Potency (Hek293T) | Potency (JEG-3) | Potency (OV90) | Potency (PA-1) | Potency (SKOV3) | Potency (Tov-21-G) | Potency (Tov112D)

CC1CCN(C(=O)CC#N)CC1N(C)c1ncnc2[nH]ccc12 (centres undefined)
inactive: Potency (C33A) | Potency (CAOV3) | Potency (CASKI) | Potency (Es-2) | Potency (HeLa) | Potency (Hek293T) | Potency (JEG-3) | Potency (OV90) | Potency (PA-1) | Potency (SKOV3) | Potency (Tov-21-G) | Potency (Tov112D)

C/C=C/c1cc(OC)c2c(c1)[C@@H](C)[C@@H](c1ccc(O)c(OC)c1)O2
inactive: Potency (C33A) | Potency (CAOV3) | Potency (CASKI) | Potency (Es-2) | Potency (HeLa) | Potency (Hek293T) | Potency (JEG-3) | Potency (OV90) | Potency (PA-1) | Potency (SKOV3) | Potency (Tov-21-G) | Potency (Tov112D)

C/C=C(\C)C(=O)OCC1OC(OC2OC(COC(=O)/C(C)=C/C)C(OC3OC(CO)C(OC(=O)/C(C)=C/C)C(OC(=O)/C(C)=C/C)C3O)C(O)C2O)C(O)C(O)C1OC1OC(CO)C(OC(=O)/C(C)=C/C)C(OC(=O)/C(C)=C/C)C1O (centres undefined)
inactive: activity change, negative = cytotoxicity (C33A) -2.64% [at 11.6 µM] | activity change, negative = cytotoxicity (CAOV3) -7.6% [at 11.6 µM] | activity change, negative = cytotoxicity (CASKI) 2.92% [at 11.6 µM] | activity change, negative = cytotoxicity (Es-2) 9.5% [at 11.6 µM] | activity change, negative = cytotoxicity (HeLa) 29.5% [at 11.6 µM] | activity change, negative = cytotoxicity (Hek293T) -1.84% [at 11.6 µM] | activity change, negative = cytotoxicity (JEG-3) -2.52% [at 11.6 µM] | activity change, negative = cytotoxicity (OV90) -3.76% [at 11.6 µM] | activity change, negative = cytotoxicity (PA-1) 0.651% [at 11.6 µM] | activity change, negative = cytotoxicity (SKOV3) -11.6% [at 11.6 µM] | activity change, negative = cytotoxicity (Tov-21-G) 9.19% [at 11.6 µM] | activity change, negative = cytotoxicity (Tov112D) -1.35% [at 11.6 µM]

COc1ccc2nc(S(=O)(=O)Cc3ncc(C)c(OC)c3C)[nH]c2c1
inactive: Potency (C33A) | Potency (CAOV3) | Potency (CASKI) | Potency (Es-2) | Potency (HeLa) | Potency (Hek293T) | Potency (JEG-3) | Potency (OV90) | Potency (PA-1) | Potency (SKOV3) | Potency (Tov-21-G) | Potency (Tov112D)

C/C=C1\[C@H](O[C@@H]2O[C@H](CO)[C@@H](O)[C@H](O)[C@H]2O)OC=C(C(=O)OC)[C@H]1CC(=O)OC[C@H]1O[C@@H](OCCc2ccc(O)cc2)[C@H](O)[C@@H](O)[C@@H]1O
inactive: Potency (C33A) | Potency (CAOV3) | Potency (CASKI) | Potency (Es-2) | Potency (HeLa) | Potency (Hek293T) | Potency (JEG-3) | Potency (OV90) | Potency (PA-1) | Potency (SKOV3) | Potency (Tov-21-G) | Potency (Tov112D)

O=C(O)[C@H](Cc1ccc(Nc2nccc3ccncc23)cc1)NC1=C(Br)C(=O)C12CCCCC2
inactive: Potency (C33A) | Potency (CAOV3) | Potency (CASKI) | Potency (Es-2) | Potency (HeLa) | Potency (Hek293T) | Potency (JEG-3) | Potency (OV90) | Potency (PA-1) | Potency (SKOV3) | Potency (Tov-21-G) | Potency (Tov112D)

CC1(C)CC[C@]2(C(=O)O[C@@H]3O[C@H](CO)[C@@H](O)[C@H](O)[C@H]3O)CC[C@]3(C)C(=CCC4[C@@]5(C)C[C@@H](O)[C@H](O)C(C)(C)C5[C@H](O)C[C@]43C)[C@@H]2[C@@H]1O (some centres undefined)
inactive: Potency (C33A) | Potency (CAOV3) | Potency (CASKI) | Potency (Es-2) | Potency (HeLa) | Potency (Hek293T) | Potency (JEG-3) | Potency (OV90) | Potency (PA-1) | Potency (SKOV3) | Potency (Tov-21-G) | Potency (Tov112D)

N#Cc1ccc2[nH]cc(CCCCN3CCN(c4ccc5oc(C(N)=O)cc5c4)CC3)c2c1
inactive: Potency (C33A) | Potency (CAOV3) | Potency (CASKI) | Potency (Es-2) | Potency (HeLa) | Potency (Hek293T) | Potency (JEG-3) | Potency (OV90) | Potency (PA-1) | Potency (SKOV3) | Potency (Tov-21-G) | Potency (Tov112D)

Cc1cn(C2C=CC(CO)O2)c(=O)[nH]c1=O (centres undefined)
inactive: Potency (C33A) | Potency (CAOV3) | Potency (CASKI) | Potency (Es-2) | Potency (HeLa) | Potency (Hek293T) | Potency (JEG-3) | Potency (OV90) | Potency (PA-1) | Potency (SKOV3) | Potency (Tov-21-G) | Potency (Tov112D)
